Measurements taken from the supplement of paper PMC8728848.
Many of the other results were omitted from the sample, so the strongest signals are more common in it than they were.

How the values were obtained:
Experiment in all cases: glycan array binding signal (z-score within array); higher = stronger binding
Conditions in all cases: glycan notation: IUPAC condensed, linker removed; mutation: E227A
[1] = target: Fuc(a1-2)Gal(b1-3)GalNAc(a1-3)[Fuc(a1-2)]Gal(b1-4)Glc
Procedure, shortened: (§1)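 Columns mapping to the same glycan were averaged after glycan names were converted to IUPAC-condensed notation. The data come from 3228 arrays in the Consortium for Functional Glycomics database, limited to those with an available protein sequence. Binding is reported as a within-array Z-score averaged across arrays of one protein sequence and across linkers.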

[2] = target: Fuc(a1-2)Gal(b1-3)GlcNAc(b1-3)[Gal(b1-4)GlcNAc(b1-6)]Gal(b1-4)Glc
Procedure, shortened: as §1

[3] = target: Fuc(a1-2)Gal(b1-3)[Fuc(a1-4)]GlcNAc(b1-2)Man(a1-3)[Fuc(a1-2)Gal(b1-3)[Fuc(a1-4)]GlcNAc(b1-2)Man(a1-3)]Man(b1-4)GlcNAc(b1-4)GlcNAc
Procedure, shortened: as §1

[4] = target: Fuc(a1-2)Gal(b1-4)Fuc(a1-3)]GlcNAc(b1-2)Man(a1-3)[Fuc(a1-2)Gal(b1-4)[Fuc(a1-3)]GlcNAc(b1-2)Man(a1-6)]Man(b1-4)GlcNAc(b1-4)GlcNAc
Procedure, shortened: as §1

[5] = target: Fuc(a1-2)[Gal(a1-3)]Gal(b1-3)GlcNAc(b1-3)GalNAc
Procedure, shortened: as §1

[6] = target: Fuc(a1-2)[Gal(a1-3)]Gal(b1-4)[Fuc(a1-3)]GlcNAc(b1-3)GalNAc
Procedure, shortened: as §1

[7] = target: Fuc(a1-2)[Gal(a1-4)]Gal(b1-4)GlcNAc
Procedure, shortened: as §1

[8] = target: Fuc(a1-2)[GalNAc(a1-3)]Gal(b1-3)GlcNAc(b1-3)GalNAc
Procedure, shortened: as §1

[9] = target: Fuc(a1-2)[GalNAc(a1-3)]Gal(b1-4)[Fuc(a1-3)]GlcNAc
Procedure, shortened: as §1

[10] = target: Fuc(a1-2)[GalNAc(b1-3)]Gal
Procedure, shortened: as §1

[11] = target: Fuc(a1-3)[Gal(b1-4)]GlcNAc6S
Procedure, shortened: as §1

[12] = target: Fuc(a1-3)[Gal3S(b1-4)]Glc
Procedure, shortened: as §1

Gal(b1-2)Gal = target: Gal(b1-2)Gal
Procedure, shortened: as §1

Gal(b1-3)Gal(b1-4)GlcNAc = target: Gal(b1-3)Gal(b1-4)GlcNAc
Procedure, shortened: as §1

Gal(b1-3)GalNAc = target: Gal(b1-3)GalNAc
Procedure, shortened: as §1

[13] = target: Gal(b1-3)GalNAc(b1-4)Gal(b1-4)Glc
Procedure, shortened: as §1

[14] = target: Gal(b1-3)GlcNAc(a1-6)Gal(b1-4)GlcNAc
Procedure, shortened: as §1

[15] = target: Gal(b1-3)GlcNAc(b1-6)Gal(b1-4)GlcNAc
Procedure, shortened: as §1

Gal(b1-3)GlcNAc6S = target: Gal(b1-3)GlcNAc6S
Procedure, shortened: as §1

Gal(b1-4)Glc = target: Gal(b1-4)Glc
Procedure, shortened: as §1

[16] = target: Gal(b1-4)GlcNAc(b1-3)Gal(b1-4)GlcNAc(b1-3)Gal(b1-4)GlcNAc(b1-2)Man(a1-3)[Gal(b1-4)GlcNAc(b1-3)Gal(b1-4)GlcNAc(b1-3)Gal(b1-4)GlcNAc(b1-2)Man(a1-6)]Man(b1-4)GlcNAc(b1-4)GlcNAc
Procedure, shortened: as §1

[17] = target: Gal(b1-4)GlcNAc(b1-3)Gal(b1-4)GlcNAc(b1-3)Gal(b1-4)GlcNAc(b1-2)[Gal(b1-4)GlcNAc(b1-3)Gal(b1-4)GlcNAc(b1-3)Gal(b1-4)GlcNAc(b1-6)]Man(a1-6)[Gal(b1-4)GlcNAc(b1-3)Gal(b1-4)GlcNAc(b1-3)Gal(b1-4)GlcNAc(b1-2)Man(a1-3)]Man(b1-4)GlcNAc(b1-4)[Fuc(a1-6)]GlcNAc
Procedure, shortened: as §1

[18] = target: Gal(b1-4)GlcNAc(b1-6)[Gal(b1-3)]GalNAc
Procedure, shortened: as §1

Gal3S(b1-4)Glc = target: Gal3S(b1-4)Glc
Procedure, shortened: as §1

Gal6S(b1-3)GlcNAc6S = target: Gal6S(b1-3)GlcNAc6S
Procedure, shortened: as §1

Gal6S(b1-4)Glc = target: Gal6S(b1-4)Glc
Procedure, shortened: as §1

Gal6S(b1-4)Glc6S = target: Gal6S(b1-4)Glc6S
Procedure, shortened: as §1

Gal6S(b1-4)GlcNAc = target: Gal6S(b1-4)GlcNAc
Procedure, shortened: as §1

Gal6S(b1-4)GlcNAc6S = target: Gal6S(b1-4)GlcNAc6S
Procedure, shortened: as §1

GalNAc(b1-4)GlcNAc6S = target: GalNAc(b1-4)GlcNAc6S
Procedure, shortened: as §1

B1: Epa1-NP-mutant-E227A (Candida glabrata), Q6VBJ0 (protein)
chain: MILNPALFLNKCVCIYTTLILLLLTNGGYATSSNDISLASKDPTTFPLGCSPDITTPKKGLSMELYSYDFRKKGSYPCWDAAYLDPNYPRTGYKSHRLLAKVDGVTGNINFYYHATKGCTPQLGHLPASYNYPKPLTMTNFTMLLYGYFRPKVTGFHTFTISADDLLFVNFGAGNAFDCCRRDSSADHFGNYQAYAIWGSKTAKDELTVHLDAGVYYPIRLFYNNRAYDGALSFTFKTESNENTVSDFSEYFFSLDDTEEGCPGLISYDSSCASVKTSKIIGIDYHTETPNENLVPITKTIYHLGIPCTGTTTTPLCGSGFYDPLANKCVTINTSSTSSVTKTTSHTTSKEVSFHSSISSQKTLIPKSIPSPYGPIKSQSIPTEMETSSEISSSEYAFSDVISTPSHSPYTKKHSSLNSSSYTSTVIHSLTSYSISQGIFSTSLSEQNITSKSSTDKFSTATSMSNNITQSSIIISQFSTNNENYTTTSMHTSSDKISTETLNNSISTTTSILFSNSSTILKNNTTIISSDKDTHYHPVNPTIVCSTNKTEIICASITQPSISNSNNHWSSSVLKFNSTTVRSTLPSSAGSNETSINVPFSSSTESNTSTSSTSTSNSKMVRSTLPSSAGSNETSISVPFSSSTESNTSTSSTSTSNSKMVRSTLPSSAGSNETSINVPFSSSTESNTSTSSTSTSNSKTVRSTPFSSAGIIMTSLSQRNNKSASSYASSNSKCYNTADSCRKVHSTPSYLLTSSYTSEGVDYDCSLVSTKLKINDTNCVNNKHTTKSCLKTSVTTTIPTLEIKTARKSSSNTIGLHSYPTSSPNKSISSAPIIGYISSFKTIKTASPSYQTSDLTTITTITSLNNPGSTAVENTHESNDKSRKTSSNDISSKHSVIKETKDAVESSNKSHQTNTLKCSSIIIASSSHNSYESLGGTTLTLTLSKVYSPQNNDTLPFLEISEVNPSRTVLPESSKMMQYLTSTEERNKTARNTIATNIVSISTFHFEGEGNAIRMGYTQLLLMLIGIIVMNIGT
glycan array binding signal (z-score) [1]: -0.214
glycan array binding signal (z-score) [2]: -0.138
glycan array binding signal (z-score) [3]: -0.162
glycan array binding signal (z-score) [4]: -0.184
glycan array binding signal (z-score) [5]: -0.204
glycan array binding signal (z-score) [6]: -0.168
glycan array binding signal (z-score) [7]: -0.221
glycan array binding signal (z-score) [8]: -0.197
glycan array binding signal (z-score) [9]: -0.13
glycan array binding signal (z-score) [10]: -0.161
glycan array binding signal (z-score) [11]: -0.143
glycan array binding signal (z-score) [12]: -0.172
glycan array binding signal (z-score) (Gal(b1-2)Gal): -0.041
glycan array binding signal (z-score) (Gal(b1-3)Gal(b1-4)GlcNAc): 2.03
glycan array binding signal (z-score) (Gal(b1-3)GalNAc): 1.28
glycan array binding signal (z-score) [13]: 3.42
glycan array binding signal (z-score) [14]: -0.057
glycan array binding signal (z-score) [15]: 7.88
glycan array binding signal (z-score) (Gal(b1-3)GlcNAc6S): 1.37
glycan array binding signal (z-score) (Gal(b1-4)Glc): -0.13
glycan array binding signal (z-score) [16]: 0.626
glycan array binding signal (z-score) [17]: 1.15
glycan array binding signal (z-score) [18]: 1.27
glycan array binding signal (z-score) (Gal3S(b1-4)Glc): -0.193
glycan array binding signal (z-score) (Gal6S(b1-3)GlcNAc6S): 1.88
glycan array binding signal (z-score) (Gal6S(b1-4)Glc): 4.56
glycan array binding signal (z-score) (Gal6S(b1-4)Glc6S): 6.39
glycan array binding signal (z-score) (Gal6S(b1-4)GlcNAc): 5.93
glycan array binding signal (z-score) (Gal6S(b1-4)GlcNAc6S): 15.2
glycan array binding signal (z-score) (GalNAc(b1-4)GlcNAc6S): -0.184
